GLP-1R inv ag – acts as inverse agonist at human GLP-1 receptor; HEK293 GLP-1R CRE-luciferase, luminescence, 24 h; GLP-1R form is constitutively active; P43220; Potency, µM (top dose mostly 38.3 µM), for inactives: at the top dose activity change, negative = inhibition, actives largely listed as inhibitors; 1.6% of 410,000 active; AID 624417; further: on the % scale 0 is the no-effect control and ±100 the full control effect; nearly all actives have a fitted effect of over 55% in size
Target sequence (P43220 whole entry, looked up): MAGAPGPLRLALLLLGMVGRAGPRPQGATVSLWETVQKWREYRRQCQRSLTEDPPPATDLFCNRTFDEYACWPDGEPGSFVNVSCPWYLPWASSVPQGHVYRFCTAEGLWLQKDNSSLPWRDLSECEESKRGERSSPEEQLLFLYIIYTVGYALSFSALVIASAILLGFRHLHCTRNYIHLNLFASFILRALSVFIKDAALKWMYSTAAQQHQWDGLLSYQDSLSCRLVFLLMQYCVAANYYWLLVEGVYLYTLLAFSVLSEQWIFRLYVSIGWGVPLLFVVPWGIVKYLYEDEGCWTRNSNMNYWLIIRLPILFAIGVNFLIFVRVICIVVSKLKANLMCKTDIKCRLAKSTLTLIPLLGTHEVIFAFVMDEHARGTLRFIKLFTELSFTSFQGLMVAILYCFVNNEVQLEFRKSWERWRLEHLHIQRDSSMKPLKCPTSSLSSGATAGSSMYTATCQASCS
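HEK293 cells stably co-expressing constitutively active GLP-1R and a cAMP-responsive luciferase reporter were seeded in DMEM with 10% Nu serum, given compounds after 12 h, and incubated 24 h at 37 deg C. Luminescence was then read.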
HEK293 tox – cytotoxic in the GLP-1 receptor inverse agonist counter-screen | Potency, µM (highest dose often 38.3 µM), for the others: at the top dose activity change, negative = inhibition, hits mostly inhibitors | 0.13% of 410,000 active | HEK293 cAMP-luciferase reporter cells, luminescence, 24 h | AID 624418;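 further: loss of luciferase light is scored as toxicity; on the % scale 0 is the no-effect control and ±100 the full control effect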
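Here, cytotoxicity is scored as loss of luminescence. The MLSMR collection was tested on cells seeded in medium containing 10% Nu serum, with a 24 hr compound exposure preceded by 12 hours of culture.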
GLP1R ag – activates the human GLP-1 receptor; Potency, µM (doses to about 45.6 µM), for inactives: top-dose activation, hits mostly activators; 0.007% of 380,000 active; AID 624172; P43220; HEK293 GLP-1R CRE-luciferase, luminescence, 4-6 h; cells express a hypersensitive GLP-1R form; further: % of control where 0% means no effect
Starred values were filed as active, the others as inactive; ? = inconclusive; nt = no result shown; [ ] = another dose, or the depositor's remark. The list is not random: actives were taken first. Their share in the collection is about 1.7%. The call rests on the fitted dose curve; in most records, active means well fitted curve in the direction sought with a large enough effect; inconclusive means small, poorly fitted or top-dose-only effect, or another doubt; inactive means no such curve, though single readings can be large; an effect the other way counts as inactive or inconclusive. Potency means the concentration at half of the fitted maximal effect.

SMILES | GLP-1R inv ag | HEK293 tox | GLP1R ag
COCCn1c(C)cc(C(=O)CSc2nc3ccccc3c(=O)n2Cc2ccco2)c1C | 14% | 1% | 8%
Clc1ccc2c(c1)NC(c1ccncc1)=NC(c1cccs1)=N2 | 14% | 12% | nt
COCCOc1ccc(C(F)(F)F)cc1NC(=O)c1ccccc1 | 4% | -10% | 2%
O=C(COC(=O)c1c2c(nc3ccccc13)/C(=C\c1cccs1)CCC2)Nc1ccccc1 | 0% | 72% | -3%
CCOc1ccc(S(=O)(=O)N2CCCC(C(=O)NC3CCCC3)C2)cc1 (stereo not given) | 9% | -10% | -17%
CCOC(=O)c1c(C)nc2ccccc2c1-c1ccccc1 | ? | -2%[1.53 µM] | 10%
C/C(=N\NC(=S)NCc1ccccc1)c1ccc2ccccc2c1 | ? | 2.8µM* | 5%
CCc1ccc(-n2c(N3CCN(c4cccc(Cl)c4)CC3)nc3ccccc3c2=O)cc1 | ? | 2% | nt
O=C(NC1CC1)c1ccc(CS(=O)c2ccccc2)o1 (stereo not given) | 8% | -11% | -4%
O=C(CN1C(=O)NC2(CCCC2)C1=O)Nc1cccc(Cl)c1Cl | -23% | 1% | 8%
Cc1ccc(SC[C@H](C)CN2CC[C@H](C)CCC2=O)cc1 | ? | 1% | 3%
CC(C)(C)c1ccc(C(=O)NNc2cc(Cl)cc(Cl)c2)cc1 | ? | -3% | -2%
N#CC(c1cccc(Cl)c1)c1ccc2c(C(F)(F)F)cc(C(F)(F)F)nc2n1 (stereo not given) | 3.2µM* | -27% | -24%
O=C(CCSCCc1ccccn1)Nc1ccccc1C(F)(F)F | 9% | 0% | nt
COc1ccc(OC)c(-c2csc(NC(=O)c3ccc(F)cc3)n2)c1 | 10µM* | -19% | -2%
Cc1ccc(OCc2cc(C(=O)N3CCC(C(O)C(C)C)CC3)no2)cc1C (stereo not given) | 11µM* | -15% | 9%
CN(C)C(=O)N1CCN(S(=O)(=O)c2ccc3ccccc3c2)CC1 | 12% | -12% | -3%
CCN(CC)CCCNc1ncnc2c1cnn2-c1ccc(C)c(C)c1 | ? | -9% | nt
COc1ccc(-c2c(-c3cc(OC)cc(OC)c3)n(C)c3ccc(-c4cccc5[nH]ccc45)cc23)cc1 | ? | 6% | -3%
Cc1onc(-c2ccccc2)c1C(=O)OCC(=O)Nc1ccc(OC(F)(F)F)cc1 | ? | -16% | -7%
CCOC(=O)c1sc2nc(C)nc(NCc3ccc(Cl)cc3)c2c1C | ? | -9% | 12%
O=C(CNC(=O)c1ccco1)N/N=C/c1ccc(C(=O)O)cc1 | 17% | 7% | 1%
Cc1ccc(C(=O)NCc2ccccc2)cc1NC(=O)c1nsc2ccccc12 | ? | -23% | nt
COc1cc(-c2nnc(CSc3nnc(Nc4ccc(C(C)C)cc4)s3)o2)cc(OC)c1OC | ? | 11µM* | 11%
O=C(C(Cc1ccccc1)N1C(=O)c2ccccc2C1=O)N1c2ccccc2CCc2ccccc21 (stereo not given) | 13µM* | 6% | -1%
SMILES | GLP-1R inv ag | HEK293 tox | GLP1R ag
CCN(CC)C(=O)c1sc2c(c1C)c(=O)n(Cc1ccccc1)c(=O)n2Cc1ccc(Cl)cc1 | ? | -8% | nt
Clc1ccc(-c2nc(NCCCN3CCOCC3)c3ccccc3n2)cc1 | ? | ? | 18%
O=C(NCc1cccs1)c1nn(-c2ccccc2Cl)nc1CO | 7% | -26% | nt
Cc1nc(Nc2nc(CSc3nc4ccccc4[nH]3)cc(=O)[nH]2)nc2ccccc12 | 1.1µM* | ? | -4%
Cc1nn2cc(-c3ccc(-c4ccccc4)cc3)nc2s1 | -8% | 6% | 3%
CCC(=O)N1CCc2cc(Br)cc(S(=O)(=O)N3CCCC(C(=O)Nc4ccc(C(C)C)cc4)C3)c21 (stereo not given) | 10% | 4% | 0%
CC(NC1CCCCC1)C(=O)NN=C(c1ccccc1)c1ccccc1 (stereo not given) | ? | 0% | 9%
Cc1ccc(O)c(NC(=O)c2ccc3c(c2)C(=O)N(Cc2ccco2)C3=O)c1 | 6% | -2% | -3%
COc1ccc(CNC(=O)C2CCN(C(=O)c3csc(Nc4ccc(C)cc4)n3)CC2)cc1 | 7.9µM* | -6% | 15%
C=CCN(c1ccccc1)S(=O)(=O)c1ccc2c(c1)NC(=O)C(C)S2 (stereo not given) | 7.1µM* | 0% | 1%
CCOc1cccc(C2c3[nH]c4ccccc4c3CCN2C(=O)Cc2cccc(OCC)c2OCC)c1 (stereo not given) | ? | 0% | 0%
CCOc1ccc(C(=O)Oc2c(Sc3ccccc3)c(C)nn2C(C)(C)C)cc1OCC | ? | -1% | nt
COc1ccc(C2c3ccc4ccccc4c3Oc3ncn(CCCN(C)C)c(=N)c32)cc1 (stereo not given) | 4.5µM* | ? | 21%
Cc1ccc(C)c(NS(=O)(=O)c2c(C)nc3sccn3c2=O)c1 | -29% | 7% | -6%
COc1cc(-c2nnc(SCC(=O)NC(C)C)o2)cc(OC)c1OC | 19% | -9% | nt
Cc1cc(C)n(-c2ccc(C(=O)OCC(=O)N3CCN(c4ccccc4)CC3)cc2)n1 | -9% | -17% | 10%
CC(=O)c1cccc(NS(=O)(=O)c2ccc3c(c2)N(C(C)=O)CCO3)c1 | 2% | 1% | -3%
CCOC(=O)C1(CCOc2ccccc2)CCN(Cc2cccc(OC)c2)CC1 | 11µM* | 4% | 12%
CN1C[C@@H]2[C@@H]3C(=O)N(C)C(=O)[C@@H]3[C@](Cc3ccccc3)(C1=O)N2C(=O)c1ccc(Cl)cc1 | 7% | -25% | 6%
O=c1cc2c(nn1Cc1ccccc1Cl)-c1ccccc1CC2 | 10µM* | -5% | ?
CCOc1c(Cl)cc(C(=O)N(Cc2ccc(N(C)C)cc2)Cc2ccco2)cc1Cl | -11% | 0% | nt
COc1ccc2nc(Nc3nc(CSc4nc5ccccc5[nH]4)cc(=O)[nH]3)nc(C)c2c1 | ? | -2%[1.53 µM] | 2%
COCCn1c(C)cc(C(=O)CSc2n[nH]c(N)n2)c1C | 9% | -11% | -3%
CCOC(=O)c1cc(C)n(Cc2cccc(OC)c2OC)c1C | 4µM* | 4% | 2%
COc1cc(NC(=O)c2ccccc2)c(OC)cc1NC(=O)CN1CCCCC1 | 5µM* | -5% | ?
COc1cc(OC)cc(-c2c(-c3ccc(F)cc3)c3cc(-c4cccc5[nH]ccc45)ccc3n2C)c1 | 5.6µM* | 9% | -5%
CS(=O)(=O)c1ccccc1C(=O)N1CCN(S(=O)(=O)c2ccc(C3CCCCC3)cc2)CC1 | 10µM* | -7% | -1%
CC(C)C(=O)OC/C(O)=C(\C#N)c1nc2ccccc2[nH]1 | ? | ? | 1%
Cc1ccccc1N(C(=O)Cn1nnc(-c2cccs2)n1)C(C(=O)NCCC(C)C)c1ccco1 (stereo not given) | 5.6µM* | 6% | -6%
CCOC(=O)c1c(C)[nH]c(C)c1S(=O)(=O)NCC(=O)Nc1cccc(C(F)(F)F)c1 | -20% | -12% | nt
